High-throughput results (PubChem BioAssay)
This is a sample that favours compounds with a hit; in the whole collection about 2.8% have one here.
SENP7 inh = SENP7 protease inhibitors, primary screen, biochemical, luminescence, uHTS | Sentrin-specific protease 7 (Homo sapiens), Q9BQF6 | inhibition, % at 5 µM | 330,000 tested, 1.5% active | recombinant SENP7, Z-RLRGG-aminoluciferin luminescence, 40 min;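 active = inhibition above about 50% at the single test dose, limit read from the data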;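 also: plate controls were DMSO with enzyme for no effect and no enzyme buffer wells for full effect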
Target sequence (Q9BQF6 706-1050 limits assumed): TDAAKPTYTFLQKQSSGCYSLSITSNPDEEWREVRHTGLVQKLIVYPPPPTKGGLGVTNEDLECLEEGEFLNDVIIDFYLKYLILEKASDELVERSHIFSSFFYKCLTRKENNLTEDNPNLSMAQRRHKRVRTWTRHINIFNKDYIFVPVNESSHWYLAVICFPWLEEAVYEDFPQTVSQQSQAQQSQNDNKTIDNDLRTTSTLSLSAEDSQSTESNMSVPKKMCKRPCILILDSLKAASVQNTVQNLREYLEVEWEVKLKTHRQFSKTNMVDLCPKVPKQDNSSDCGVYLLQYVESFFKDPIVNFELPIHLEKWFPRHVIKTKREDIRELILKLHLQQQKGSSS
SENP8 block-1 = human SENP8 protease inhibitors, primary screen, biochemical, fluorescence, Nedd8 protein substrate, uHTS | inhibition, % at 20 µM | Sentrin-specific protease 8 (Homo sapiens), Q96LD8 | recombinant SENP8 | 360,000 tested, 0.64% active | AID 602440, 2012; in the data active = inhibition mostly above about 40%, no sharp cut-off; inactive = mostly below about 27%
Target sequence (Q96LD8 whole entry, looked up): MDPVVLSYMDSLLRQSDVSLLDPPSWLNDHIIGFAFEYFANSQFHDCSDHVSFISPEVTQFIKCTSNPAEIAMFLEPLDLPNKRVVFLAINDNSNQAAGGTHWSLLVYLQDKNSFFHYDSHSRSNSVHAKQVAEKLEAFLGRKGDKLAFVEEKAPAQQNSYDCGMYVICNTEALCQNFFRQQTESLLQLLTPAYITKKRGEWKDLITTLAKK
HSP90 inh = HSP90 inhibitors, primary screen, cell lysate, luminescence; AID 1789, 2009; Rabbit reticulocyte lysate, luciferase refolding luminescence, 3 h; inhibition, % at 5.6 µM; Heat shock protein HSP 90 (rabbit reticulocyte lysate; luciferase refolding); 290,000 tested, 0.91% active;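 active = inhibition above the screen-wide mean plus 3 SD, computed separately per campaign, cut at about 16% in these data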;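 also: 0% = DMSO wells and 100% = 60 µM geldanamycin wells; inhibitors lower the luminescence because luciferase stays unfolded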
SENP8 block-2 = SENP8 protease inhibitors, primary screen, biochemical, luminescence | Sentrin-specific protease 8 (Homo sapiens), Q96LD8 | purified SENP8, Z-RLRGG-aminoluciferin cleavage | inhibition, % at 10 µM | 330,000 tested, 1.2% active | AID 2540, 2010; in the data active = inhibition above about 50%
SENP6 block = SENP6 protease inhibitors, primary screen, biochemical, luminescence, uHTS; Sentrin-specific protease 6 (Homo sapiens), Q9GZR1; Recombinant SENP6 catalytic domain, aminoluciferin luminescence; inhibition, % at 10 µM; 330,000 tested, 1.8% active; AID 2599, 2010;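 active = inhibition above about 50% at the single tested dose, limit read from the data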;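 also: plate controls were DMSO wells with enzyme for no effect and DMSO wells lacking enzyme for full effect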
SENP8 conf = SENP8 protease inhibitors, retest, confirmation, biochemical, luminescence, single concentration; shares compounds with SENP7 inh; Recombinant SENP8, Z-RLRGG-aminoluciferin luminescence, 60 min; inhibition, % at 12.5 µM; 6,200 tested, 40% active; AID 488912, 2010;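 active = mean inhibition across replicates above about 50%, limit read from the data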
SENP6 conf = SENP6 protease inhibitors, confirmation, biochemical, luminescence, single concentration. shares compounds with SENP7 inh. recombinant SENP6, Z-RLRGG-aminoluciferin luminescence. inhibition, % at 12.5 µM. 6,200 tested, 58% active. AID 488915, 2010
SENP7 confirm = SENP7 protease inhibitors, retest, confirmation, biochemical, luminescence, single concentration | shares compounds with SENP7 inh | recombinant SENP7, Z-RLRGG-aminoluciferin luminescence, 40 min | inhibition, % at 12.5 µM | 6,200 tested, 69% active
Casp3 SENP sel = caspase-3 protease inhibitors, confirmation, selectivity assay for SENP inhibitor project, biochemical, single concentration; shares compounds with SENP7 inh; purified caspase-3, Z-DEVD-aminoluciferin luminescence, 60 min; inhibition, % at 12.5 µM; 6,200 tested, 60% active; AID 488918, 2010;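 active = mean inhibition above about 50%, limit read from the data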;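 also: plate controls were enzyme with DMSO for no effect and wells without caspase-3 for full effect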
SENP luc ctr = interferes with luciferase luminescence in SENP counter-screen; AID 488919; shares compounds with SENP7 inh; 6,200 tested, 39% active; Pre-incubated SENP8/Z-RLRGG-aminoluciferin, luciferase luminescence interference; inhibition, % at 12.5 µM;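 active = mean inhibition above about 50% when retested at one dose, limit read from the data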;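 also: plate controls were DMSO wells with completed reaction for no effect and substrate without enzyme for full effect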
Numbers without * were called inactive; i = inactive; · = no result given.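 The calls were made as follows, unless noted: active = mean inhibition above about 50% in the one-dose retest (limit read from the data); inactive = the rest.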

SMILES	SENP7 inh	SENP8 block-1	HSP90 inh	SENP8 block-2	SENP6 block	SENP8 conf	SENP6 conf	SENP7 confirm	Casp3 SENP sel	SENP luc ctr
CC1=NN(C(=O)c2ccncc2)C(=O)C1N=Nc1ccc2ccccc2c1 (stereo unspecified)	·	34	·	·	·	·	·	·	·	·
CCOC(=O)c1cc(-c2ccccc2)nn1Cc1cc(C)no1	-9	1	·	4	-11	·	·	·	·	·
CCC(=NCc1ccccc1)c1c(C(F)(F)F)[nH]n(-c2nc3ccccc3s2)c1=O	89*	7	0	60*	85*	18	12	20	64*	49
CCC(C)NC(=O)c1cc2cc3ccc(OC)cc3nc2s1 (stereo unspecified)	60*	-313	4	36	-7	37	61*	87*	72*	37
O=C(NCCSc1ccccc1)c1ccc(Br)cc1	47	15	1	27	68*	52*	49	76*	45	15
COc1ccc(OC)c(-c2nnc(SCC(=O)N3CCCC3)o2)c1	-4	-75	-3	-5	-11	·	·	·	·	·
O=C1/C(=C\c2ccc(O)cc2)SC(=S)N1/N=C/c1ccc(O)cc1	83*	24	3	90*	98*	16	10	44	48	57*
O=C(Nc1cnc2sccn2c1=O)c1ccc(Cl)cc1Cl	56*	-23	1	-9	29	14	13	35	53*	16
CCCCCCOC(=O)c1ccc(OC(=O)c2cccnc2)cc1	-1	6	-7	44	53*	0	10	47	14	-2
CCOc1ccccc1C(=O)NCC(=O)NCc1ccc(S(=O)(=O)N2CCOCC2)cc1	-2	-8	·	-4	2	·	·	·	·	·
Clc1cc2nc(-c3cccnc3Cl)[nH]c2cc1Cl	73*	-207	2	38	77*	3	8	90*	59*	1
C/C(=N\NC(=O)c1cccc2ccccc12)c1cccs1	0	10	1	1	-7	·	·	·	·	·
O=C(Nc1cccnc1Cl)c1cc2ccccc2o1	63*	14	-1	50	70*	60*	61*	89*	81*	72*
CCC(=O)Oc1ccc(C(=O)Nc2ccc3c(c2)OCO3)cc1	73*	-7	3	34	64*	37	56*	62*	71*	17
Nc1ccc(C(=O)Nc2nc3ccccc3s2)cc1	94*	-426	5	91*	91*	95*	95*	101*	86*	91*
CN(C)c1ccc(C(=O)c2ccc(O)cc2O)cc1	42	31	2	49	67*	54*	51*	83*	46	60*
CC(C)N(Cc1ccccc1)C(=O)C1CCCN(c2ncnc3c2nc2n3CCCCC2)C1 (stereo unspecified)	-3	-7	1	-1	9	·	·	·	·	·
O=C(CCCN1C(=O)/C(=C\c2ccccc2)SC1=S)Nc1cccc(C(=O)O)c1	0	24	-1	38	63*	43	48	37	24	6
CCOc1ccc(/C=C2\CCC(C3CCCC3)C2=O)cc1 (stereo unspecified)	71*	11	-4	31	11	16	18	15	36	4
O=C(Nc1ncccn1)c1ccc([N+](=O)[O-])cc1[N+](=O)[O-]	-4	22	·	5	7	·	·	·	·	·
Nc1nonc1C(=O)NCCNS(=O)(=O)c1ccc(Br)cc1	90*	9	1	-4	-31	-4	2	8	6	-2
COc1cc(SC)ccc1C(=O)N1CCN(c2ccc(O)cc2)CC1	7	-1	-5	3	5	·	·	·	·	·
CCOc1ccc(NC(=O)n2ncc3c(C)cccc32)cc1	91*	22	-7	81*	64*	-4	3	6	10	-3
COc1ccc(CSc2nnnn2-c2ccc(C(N)=O)cc2)cc1[N+](=O)[O-]	6	9	5	-3	17	·	·	·	·	·
CC1=CSC2=NC(=O)/C(=C\c3cccn3-c3ccccc3)C(=N)N12	-3	16	4	-7	-11	·	·	·	·	·
SMILES	SENP7 inh	SENP8 block-1	HSP90 inh	SENP8 block-2	SENP6 block	SENP8 conf	SENP6 conf	SENP7 confirm	Casp3 SENP sel	SENP luc ctr
COc1ccc(N=Cc2sc3ccccc3c2Cl)cc1	58*	31	1	25	30	10	22	36	37	15
Cc1cccc(/C(N)=N/OC(=O)c2ccc(Br)o2)c1	78*	12	0	70*	80*	53*	77*	94*	86*	31
COc1ccc2c(c1)c(C(=O)CN1CCN(c3ccccc3)CC1)c(C)n2C	-1	·	-1	5	8	·	·	·	·	·
O=C(O)c1cccc2c1C(=O)c1ccccc1-2	0	13	-3	1	-9	·	·	·	·	·
Cn1c(COc2ccccc2Br)nc2ccccc21	49	14	1	60*	69*	52*	71*	91*	63*	31
CCCNc1nc2c(c(=O)[nH]c(=O)n2C)n1CCCc1ccccc1	0	7	-1	6	2	·	·	·	·	·
COc1ccc(N2C(=O)CC(N(C)CCc3ccc(OC)c(OC)c3)C2=O)cc1 (stereo unspecified)	1	7	-2	8	16	·	·	·	·	·
O=C(COC(=O)c1ccc([N+](=O)[O-])s1)Nc1ccc(F)cc1	40	34	·	69*	66*	68*	88*	48	13	-5
CCCCn1nnnc1C(c1cc2ccccc2o1)N(C)CCc1ccccc1 (stereo unspecified)	·	-1	·	·	·	·	·	·	·	·
NS(=O)(=O)c1ccc(CNC(=O)Cc2ccc(S(=O)(=O)N3CCOCC3)s2)cc1	7	-4	·	2	-9	·	·	·	·	·
CCn1cnc2sc(-c3ccccc3)cc2c1=O	10	-29	-2	21	58*	37	30	65*	50	44
Nc1c(C(=O)Nc2ccc3c(c2)OCCO3)nnn1Cc1ccc(Cl)cc1	-7	15	·	7	-7	·	·	·	·	·
O=C(Nc1ccccn1)c1ccc2ccccc2c1O	25	i	-2	43	63*	49	45	76*	63*	59*
